From PubChem BioAssay AID652208 (Broad Institute, 2013)
Potency and affinity values are given separately. The source made the active and inactive calls.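 The calls were made as follows: active = Loss of cell signal with fitted half-effect dose at or below twice the top valid tested dose; inconclusive = Poor fit, or flat fit from -70 to -30 percent; inactive = Half-effect above limit, rising signal, or flat within 30 percent.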

Test: viability loss in HEK293T cells – cell-based, cherry-picks, cytotoxicity control for HIV Vif inhibitor project, dose response (AID 652208)
Conditions: CellTiter-Glo luminescence, 24 h; series mostly up to 26 µM

SMILES	outcome
CC(C)CCNC(=O)CCc1nnc(COc2ccccc2)o1	inactive
COc1ccc(CN(C(=O)Cn2nnc(-c3ccc(C)o3)n2)C(C(=O)NCC2CCCO2)c2ccco2)cc1 (centres undefined)	inactive
Cc1cc(-c2nnc(SCC(=O)c3ccc(Cl)cc3)o2)no1	inactive
COc1ccccc1N1C(=O)c2cccc3c(N(C)CCO)ccc(c23)C1=O	inactive
COc1ccc(CNC(=O)CN2C(=O)NC(c3ccccc3)(c3ccccc3)C2=O)cc1	inactive
O=C(O)CCCCn1c(SCc2ccccc2Cl)nc2ccsc2c1=O	inactive
CCOC(=O)C1(Cc2ccccc2)CCN(Cc2csc(C(C)=O)c2)CC1	inactive
Cc1ccc(CNCCCSc2ncccn2)cc1	inactive
COC(=O)c1cc(Cl)c(NC(=O)c2cc3ccccc3o2)cc1OC	inactive
Cc1nc(SCC(=O)N2CCCC2=O)nc(C)c1C	inactive
Cc1ccc(NC(=O)/C=C/c2ccco2)nc1	inactive
CCN1C(=O)c2cccc3c(S(=O)(=O)Nc4ccccc4O)ccc1c23	inactive
COc1ccc(CNC(=O)Nc2cccs2)cc1OC	inactive
O=c1sc(N2CCN(c3ccc(F)cc3)CC2)nc2ccsc12	inactive
CC(C)C(=O)N=C1SC2CS(=O)(=O)CC2N1Cc1ccccc1 (centres undefined)	inactive
O=C(Nc1nn[nH]n1)c1cc(-c2ccc(Cl)c(Cl)c2Cl)nc2ccccc12	inactive
O=C(O)c1ccc(S(=O)(=O)c2ccc3c(c2)C(=O)N(c2ccc(Br)cc2)C3=O)cc1	inactive
COc1ccccc1Oc1coc2cc(OCC(N)=O)ccc2c1=O	inactive
N#Cc1c(C(F)(F)F)cc(-c2ccco2)nc1SCc1ccncc1	inactive
Cc1nnc2ccc(-c3ccc(NS(=O)(=O)c4ccc(F)cc4F)cc3)nn12	inactive
COc1ccc(NC(=O)c2ccccc2NC(=O)CSc2ccc(C)cc2)cc1	inactive
Cc1cc(/C=C2\C(=N)N3C(SCc4ccccc4)=NSC3=NC2=O)c(C)n1Cc1ccccc1	inactive
O=C(c1ccc2c(c1)OCO2)N(CC1CCCO1)C1(C(=O)NC2CCCC2)CCCCC1 (centres undefined)	inactive
NC(=O)c1sc2nc(-c3ccccc3)ccc2c1N	inactive
COc1ccc(-c2nc(CS(=O)(=O)CC(=O)NCCc3ccccc3)c(C)o2)cc1	inactive

SMILES	outcome
CCC(C)n1c(-c2cccs2)nc2nc3ccccc3nc21 (centres undefined)	inactive
COc1cc(OC)cc(C(=O)N[C@H](C(=O)Nc2ccc3c(c2)OCO3)C(C)C)c1	inactive
COc1cc(OC)cc(C(=O)NC(C(=O)Nc2ccc3c(c2)OCO3)C(C)C)c1 (centres undefined)	inactive
COCCNCC(=O)Nc1nc(C)cs1	inactive
CCOc1ccc(C(C)=O)cc1COC(=O)c1cc([N+](=O)[O-])ccc1N1CCOCC1	inactive
COc1ccc(OCCN2CCC(C(=O)NC(c3ccccn3)c3ccccc3OC)CC2)cc1 (centres undefined)	inactive
CCn1c(/C=C/c2ccc(F)cc2)nc2ccccc2c1=O	inactive
COc1ccc(-c2nnc(SCC(=O)N3CCCc4ccccc43)o2)cc1OC	inactive
CC(=O)Nc1ccc(C2(c3ccc(NC(C)=O)cc3)NC(=O)c3ccccc32)cc1	inactive
CC(C)(C)NC(=O)NC(=O)COc1ccccn1	inactive
CCN(CC(=O)Nc1c(F)cccc1F)C(=O)c1cccc(-n2cccc2)c1	inactive
CCC(C)NC(=O)Cn1c(=O)n(-c2ccccc2)c(=O)c2ccc(C(=O)NCc3ccco3)cc21 (centres undefined)	inactive
Cc1cc(C(=O)Nc2c(F)c(F)c(F)c(F)c2F)n(-c2ccccc2)n1	inactive
O=C(NCc1ccc(OC(F)(F)F)cc1)c1cccc2c1C(=O)c1ccc(N3CCCCC3)cc1S2(=O)=O	inactive
COc1ccccc1C(=O)COC(=O)C1(C)CC1(Cl)Cl (centres undefined)	inactive
CCOc1ccc(CC(=O)Nc2sc(Cc3ccccc3)c(C)c2C(N)=O)cc1OCC	inactive
S=C(Nc1ccccc1)N1CCn2c(nc3ccccc32)C1	inactive
O=C(COC(=O)c1ccccc1Br)NC1CCCC1	inactive
CCCCOc1cccc2c(=O)n(CC(=O)Nc3ccc4c(c3)OCCO4)ccc12	inactive
COc1ccc([C@H]2CC(=O)C=C(c3cc4ccccc4s3)C2)cc1	inactive
FC(F)(F)c1nnc2c3ccccc3c(Cl)nn12	inactive
COc1cc(-c2cnc3c(NC=O)cc(-c4ccccc4Cl)cn23)cc(OC)c1OC	inactive
COc1cccc(NC(=O)CSc2nnc(Cc3ccc(OC)c(OC)c3)o2)c1	inactive
Cc1ccnc(SCC(=O)n2c3c(c4ccccc42)CC(C)CC3)n1 (centres undefined)	inactive
